# Measured values as given in article PMC7862700, “An all-to-all approach to the identification of sequence-specific readers for epigenetic DNA modifications on cytosine”.
# How the values were obtained:
# Test in all cases: DAPPL (digital affinity profiling via proximity ligation, sequencing); 10 mM Tris-HCl pH 7.5, 50 mM NaCl, 1 mM DTT, 4% glycerol, room temperature, 30 min; GST-TFs on glutathione beads, 16-mer random dsDNA library, 0.1% formaldehyde crosslink after washing; high values mean tight binding
# FEV = target: T1, FEV (Homo sapiens, UniProt Q99581 1-238); settings: protein: recombinant; tags: N-terminal GST; dsDNA, one strand shown
# T1 sequence: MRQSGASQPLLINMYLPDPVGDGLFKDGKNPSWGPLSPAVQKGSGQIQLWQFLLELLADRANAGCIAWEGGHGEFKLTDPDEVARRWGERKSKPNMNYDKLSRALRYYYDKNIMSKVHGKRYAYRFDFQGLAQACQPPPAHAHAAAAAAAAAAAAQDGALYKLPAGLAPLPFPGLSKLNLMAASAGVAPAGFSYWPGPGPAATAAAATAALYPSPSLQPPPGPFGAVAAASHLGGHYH
# In short: (§1)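 Binding signal is defined as a hexamer's read frequency for one factor over its frequency for the tag-only sample. To obtain reads, GST-fused human transcription factors were expressed in yeast, captured on glutathione beads, barcoded with DNA and pooled with that sample. Pools met 200 nmole of a 16-mer random double-stranded DNA library in Tris/NaCl/DTT/glycerol buffer for 30 min at room temperature before washing, 0.1% formaldehyde crosslinking, proximity ligation (BsaI/T4 ligase, 1 h, 37 °C), PCR and Illumina NextSeq500 sequencing.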
# ETV5 = ETV5 (Homo sapiens, UniProt P41161 1-510); settings: protein: recombinant; tags: N-terminal GST; dsDNA, one strand shown
# Chain of ETV5 (P41161 whole entry): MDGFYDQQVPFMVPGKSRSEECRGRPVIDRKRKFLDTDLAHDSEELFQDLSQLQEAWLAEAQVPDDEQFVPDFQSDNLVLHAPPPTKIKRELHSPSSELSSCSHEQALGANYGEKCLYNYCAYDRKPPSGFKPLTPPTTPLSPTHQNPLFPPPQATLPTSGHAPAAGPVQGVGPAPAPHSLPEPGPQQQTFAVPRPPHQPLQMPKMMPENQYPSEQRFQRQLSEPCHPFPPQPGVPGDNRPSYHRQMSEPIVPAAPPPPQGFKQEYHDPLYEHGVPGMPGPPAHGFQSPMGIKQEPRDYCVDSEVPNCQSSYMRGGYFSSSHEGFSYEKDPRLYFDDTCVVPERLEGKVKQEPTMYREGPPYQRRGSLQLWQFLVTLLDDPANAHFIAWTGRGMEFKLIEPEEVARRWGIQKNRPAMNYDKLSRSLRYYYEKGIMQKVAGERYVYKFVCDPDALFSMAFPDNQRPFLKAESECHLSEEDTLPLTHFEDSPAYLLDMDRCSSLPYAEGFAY
# In short: as §1
# HSF1 = HSF1 (Homo sapiens, UniProt Q00613 1-529); settings: protein: recombinant; tags: N-terminal GST; chain copies: 3; dsDNA, one strand shown
# Chain of HSF1 (Q00613 whole entry): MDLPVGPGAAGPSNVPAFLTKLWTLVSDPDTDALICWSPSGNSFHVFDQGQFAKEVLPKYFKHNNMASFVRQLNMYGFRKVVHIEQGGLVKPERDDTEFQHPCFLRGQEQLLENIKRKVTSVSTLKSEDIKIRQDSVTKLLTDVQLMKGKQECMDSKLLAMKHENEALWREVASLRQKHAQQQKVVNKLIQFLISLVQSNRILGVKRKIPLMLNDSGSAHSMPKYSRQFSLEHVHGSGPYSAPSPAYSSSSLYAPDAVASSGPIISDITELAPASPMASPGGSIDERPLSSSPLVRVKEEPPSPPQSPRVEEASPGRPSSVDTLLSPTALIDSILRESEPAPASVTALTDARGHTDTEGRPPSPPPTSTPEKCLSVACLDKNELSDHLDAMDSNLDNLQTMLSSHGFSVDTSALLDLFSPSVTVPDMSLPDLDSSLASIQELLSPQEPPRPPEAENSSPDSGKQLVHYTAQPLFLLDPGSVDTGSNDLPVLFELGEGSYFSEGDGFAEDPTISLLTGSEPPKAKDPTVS
# In short: as §1
# SPIC = target: T2, SPIC (Homo sapiens, UniProt Q8N5J4 1-248); settings: protein: recombinant; tags: N-terminal GST; dsDNA, one strand shown
# T2 sequence: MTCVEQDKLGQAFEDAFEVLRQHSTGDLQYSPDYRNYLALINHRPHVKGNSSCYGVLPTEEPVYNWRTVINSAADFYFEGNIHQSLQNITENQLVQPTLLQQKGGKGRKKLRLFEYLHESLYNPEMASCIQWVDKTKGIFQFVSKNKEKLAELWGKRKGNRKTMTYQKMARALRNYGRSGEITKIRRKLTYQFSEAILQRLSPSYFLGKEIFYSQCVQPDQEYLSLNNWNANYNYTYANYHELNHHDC
# In short: as §1
# ELF4 = ELF4 (Homo sapiens, UniProt Q99607 1-663); settings: protein: recombinant; tags: N-terminal GST; dsDNA, one strand shown
# Chain of ELF4 (Q99607 whole entry): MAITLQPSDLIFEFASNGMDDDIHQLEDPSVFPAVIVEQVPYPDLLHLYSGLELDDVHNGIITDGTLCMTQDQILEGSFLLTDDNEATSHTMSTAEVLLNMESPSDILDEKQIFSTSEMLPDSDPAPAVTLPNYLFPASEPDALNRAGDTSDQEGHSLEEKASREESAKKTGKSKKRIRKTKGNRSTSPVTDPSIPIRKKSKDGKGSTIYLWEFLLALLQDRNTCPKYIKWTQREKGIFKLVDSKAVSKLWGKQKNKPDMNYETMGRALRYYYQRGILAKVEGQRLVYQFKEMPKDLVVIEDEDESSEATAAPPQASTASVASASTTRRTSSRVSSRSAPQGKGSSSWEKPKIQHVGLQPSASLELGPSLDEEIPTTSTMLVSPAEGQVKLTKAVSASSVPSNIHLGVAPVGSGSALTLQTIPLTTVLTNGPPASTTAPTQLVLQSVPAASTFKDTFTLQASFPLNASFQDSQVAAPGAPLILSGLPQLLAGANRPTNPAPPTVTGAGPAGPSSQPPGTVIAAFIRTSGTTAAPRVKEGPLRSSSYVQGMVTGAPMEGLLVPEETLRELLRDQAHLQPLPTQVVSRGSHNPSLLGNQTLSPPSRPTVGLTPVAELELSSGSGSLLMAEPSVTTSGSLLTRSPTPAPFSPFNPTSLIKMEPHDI
# In short: as §1
# ELK4 = target: T3, ELK4 (Homo sapiens, UniProt P28324-2 1-405); settings: protein: recombinant; tags: N-terminal GST; dsDNA, one strand shown
# T3 sequence: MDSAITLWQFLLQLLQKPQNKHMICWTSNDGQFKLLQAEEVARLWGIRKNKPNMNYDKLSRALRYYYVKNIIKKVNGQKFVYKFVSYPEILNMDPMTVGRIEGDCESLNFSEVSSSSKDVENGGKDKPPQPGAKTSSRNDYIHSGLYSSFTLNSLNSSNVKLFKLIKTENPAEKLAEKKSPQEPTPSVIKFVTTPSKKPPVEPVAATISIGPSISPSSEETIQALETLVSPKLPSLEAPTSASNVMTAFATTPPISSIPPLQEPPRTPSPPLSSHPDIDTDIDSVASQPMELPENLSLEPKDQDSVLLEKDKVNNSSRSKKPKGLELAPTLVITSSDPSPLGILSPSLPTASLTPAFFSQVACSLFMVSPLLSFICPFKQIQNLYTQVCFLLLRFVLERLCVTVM
# In short: as §1
# ETV2 = target: T4, ETV2 (Homo sapiens, UniProt O00321 1-342); settings: protein: recombinant; tags: N-terminal GST; dsDNA, one strand shown
# T4 sequence: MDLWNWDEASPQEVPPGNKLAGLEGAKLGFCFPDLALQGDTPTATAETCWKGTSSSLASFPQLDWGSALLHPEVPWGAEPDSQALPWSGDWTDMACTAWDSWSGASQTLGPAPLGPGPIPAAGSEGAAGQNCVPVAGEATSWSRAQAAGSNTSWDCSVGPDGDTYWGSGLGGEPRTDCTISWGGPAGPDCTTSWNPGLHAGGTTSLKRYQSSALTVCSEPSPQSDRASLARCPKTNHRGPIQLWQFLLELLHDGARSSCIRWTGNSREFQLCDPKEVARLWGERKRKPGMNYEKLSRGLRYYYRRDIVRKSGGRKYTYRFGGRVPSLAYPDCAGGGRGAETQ
# In short: as §1
# ELF3 = target: T5, ELF3 (Homo sapiens, UniProt P78545 1-371); settings: protein: recombinant; tags: N-terminal GST; dsDNA, one strand shown
# T5 sequence: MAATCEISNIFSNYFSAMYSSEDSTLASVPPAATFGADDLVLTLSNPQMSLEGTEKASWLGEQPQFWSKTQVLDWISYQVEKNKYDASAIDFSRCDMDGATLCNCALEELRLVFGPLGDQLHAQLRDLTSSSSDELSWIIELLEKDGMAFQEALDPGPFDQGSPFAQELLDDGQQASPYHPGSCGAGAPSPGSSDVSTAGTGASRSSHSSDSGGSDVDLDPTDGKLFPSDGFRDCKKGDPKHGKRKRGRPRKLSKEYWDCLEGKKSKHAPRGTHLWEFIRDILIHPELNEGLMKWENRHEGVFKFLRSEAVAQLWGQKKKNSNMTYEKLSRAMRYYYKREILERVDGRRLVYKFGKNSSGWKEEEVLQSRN
# In short: as §1
# CRX = CRX (Homo sapiens, UniProt O43186 1-299); settings: protein: recombinant; tags: N-terminal GST; dsDNA, one strand shown
# Chain of CRX (O43186 whole entry): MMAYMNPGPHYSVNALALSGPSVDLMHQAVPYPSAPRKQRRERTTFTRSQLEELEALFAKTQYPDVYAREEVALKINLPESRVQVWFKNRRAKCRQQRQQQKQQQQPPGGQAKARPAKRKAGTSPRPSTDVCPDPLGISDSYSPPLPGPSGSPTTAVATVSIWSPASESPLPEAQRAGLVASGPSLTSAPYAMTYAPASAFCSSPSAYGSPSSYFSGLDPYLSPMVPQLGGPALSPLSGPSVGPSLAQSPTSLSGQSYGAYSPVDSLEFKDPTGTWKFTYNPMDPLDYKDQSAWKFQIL
# In short: as §1
# ETV1 = ETV1 (Homo sapiens, UniProt P50549 1-477); settings: protein: recombinant; tags: N-terminal GST; dsDNA, one strand shown
# Chain of ETV1 (P50549 whole entry): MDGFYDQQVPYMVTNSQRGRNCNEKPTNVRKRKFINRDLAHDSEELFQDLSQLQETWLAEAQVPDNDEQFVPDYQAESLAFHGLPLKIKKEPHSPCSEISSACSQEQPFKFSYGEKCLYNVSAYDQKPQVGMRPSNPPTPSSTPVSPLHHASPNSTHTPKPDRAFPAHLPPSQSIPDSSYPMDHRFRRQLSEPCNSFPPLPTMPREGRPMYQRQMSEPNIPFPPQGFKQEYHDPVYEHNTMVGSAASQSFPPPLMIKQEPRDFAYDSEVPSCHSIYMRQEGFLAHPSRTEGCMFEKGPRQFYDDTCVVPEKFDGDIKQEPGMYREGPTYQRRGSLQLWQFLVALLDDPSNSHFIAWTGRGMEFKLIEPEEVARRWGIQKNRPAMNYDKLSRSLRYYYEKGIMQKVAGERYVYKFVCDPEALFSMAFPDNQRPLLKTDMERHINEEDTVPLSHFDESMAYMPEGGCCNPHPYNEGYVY
# In short: as §1
sequence,measurement,setting,value
CGACAA,binding signal,FEV,"1.3 fold enrichment (6-mer frequency, TF over GST control)"
same,binding signal,ETV5,"1.24 fold enrichment (6-mer frequency, TF over GST control)"
same,binding signal,HSF1,"1.12 fold enrichment (6-mer frequency, TF over GST control)"
same,binding signal,SPIC,"1.15 fold enrichment (6-mer frequency, TF over GST control)"
same,binding signal,ELF4,"1.18 fold enrichment (6-mer frequency, TF over GST control)"
same,binding signal,ELK4,"1.13 fold enrichment (6-mer frequency, TF over GST control)"
same,binding signal,ETV2,"1.08 fold enrichment (6-mer frequency, TF over GST control)"
same,binding signal,ELF3,"1.17 fold enrichment (6-mer frequency, TF over GST control)"
same,binding signal,CRX,"1.03 fold enrichment (6-mer frequency, TF over GST control)"
same,binding signal,ETV1,"1.18 fold enrichment (6-mer frequency, TF over GST control)"
